Shown is part of a subset that was picked to be rich in hits.
fixLJ activator – activators of Burkholderia fixLJ two-component system, primary screen, B. multivorans, GFP reporter | actives 0.3% (n = 29,000) | B. multivorans fixK-promoter GFP reporter, 18 h; stronger effect = higher value | z-score (concentration not given with the values);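 active means replicate mean overnight rise in green fluorescent reporter signal, 3 or more SD over negative controls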
Numbers stand for hits; – = inactive.

SMILES | fixLJ activator
Cc1ccccc1-n1c(/C=C/c2c(C)[nH]c3ccccc23)nc2ccccc2c1=O | –
COCC1(CNC(=O)c2c(C)n(C)c3ccc(OC)cc23)CCCC1 | –
c1coc(-c2n[nH]c(C3(N4CCOCC4)CCCCC3)n2)c1 | –
Cc1ccccc1-n1c(/C=C/c2ccc(N(C)C)cc2)nc2ccccc2c1=O | 21
COc1cccc(-n2c(/C=C\c3ccc(Cl)cc3)nc3ccccc3c2=O)c1 | –

Screens (PubChem)
